Calls of active or inactive are those of the source.
Experiments:
[1] = small molecules captured by biotinylated probe aFSTL3 – biochemical, small-molecule microarray, fluorescence 635/667, stem cell growth factor project, primary screen (AID 1064); details: higher = more signal;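 note: measures binding of the biotinylated anti-FSTL3 antibody to printed compounds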
[2] = binders from COS7 lysate, DM2A8 probe, primary screen, torsin A project, cell lysate, small-molecule microarray, fluorescence 635/667 (AID 1065); details: higher = more signal, COS7 lysate expressing mutant human TOR1A
[3] = small molecules captured by biotinylated probe aFGF2 – biochemical, small-molecule microarray, fluorescence 635/667, stem cell growth factor project, primary screen (AID 1067); details: higher = more signal;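 note: measures binding of biotinylated aFGF2 protein to printed compounds on slides; z-score merges feature fluorescence and signal-to-noise across triplicate slides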
[4] = small molecules captured by biotinylated probe aFGF10 – biochemical, small-molecule microarray, fluorescence 635/667, stem cell growth factor project, primary screen (AID 1071); details: higher = more signal;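 note: score merges 667 nm spot intensity and signal to noise from triplicate slides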
[5] = target: Neurogenic locus notch homolog protein 2 (Homo sapiens) (UniProt Q04721); assay: small molecules binding Notch2 protein – biochemical, small-molecule microarray, 635 nm fluorescence, stem cell growth factors, primary screen (AID 1073); details: higher = more signal
Sequence of Neurogenic locus notch homolog protein 2 (Homo sapiens) (Q04721 whole entry, looked up, canonical isoform): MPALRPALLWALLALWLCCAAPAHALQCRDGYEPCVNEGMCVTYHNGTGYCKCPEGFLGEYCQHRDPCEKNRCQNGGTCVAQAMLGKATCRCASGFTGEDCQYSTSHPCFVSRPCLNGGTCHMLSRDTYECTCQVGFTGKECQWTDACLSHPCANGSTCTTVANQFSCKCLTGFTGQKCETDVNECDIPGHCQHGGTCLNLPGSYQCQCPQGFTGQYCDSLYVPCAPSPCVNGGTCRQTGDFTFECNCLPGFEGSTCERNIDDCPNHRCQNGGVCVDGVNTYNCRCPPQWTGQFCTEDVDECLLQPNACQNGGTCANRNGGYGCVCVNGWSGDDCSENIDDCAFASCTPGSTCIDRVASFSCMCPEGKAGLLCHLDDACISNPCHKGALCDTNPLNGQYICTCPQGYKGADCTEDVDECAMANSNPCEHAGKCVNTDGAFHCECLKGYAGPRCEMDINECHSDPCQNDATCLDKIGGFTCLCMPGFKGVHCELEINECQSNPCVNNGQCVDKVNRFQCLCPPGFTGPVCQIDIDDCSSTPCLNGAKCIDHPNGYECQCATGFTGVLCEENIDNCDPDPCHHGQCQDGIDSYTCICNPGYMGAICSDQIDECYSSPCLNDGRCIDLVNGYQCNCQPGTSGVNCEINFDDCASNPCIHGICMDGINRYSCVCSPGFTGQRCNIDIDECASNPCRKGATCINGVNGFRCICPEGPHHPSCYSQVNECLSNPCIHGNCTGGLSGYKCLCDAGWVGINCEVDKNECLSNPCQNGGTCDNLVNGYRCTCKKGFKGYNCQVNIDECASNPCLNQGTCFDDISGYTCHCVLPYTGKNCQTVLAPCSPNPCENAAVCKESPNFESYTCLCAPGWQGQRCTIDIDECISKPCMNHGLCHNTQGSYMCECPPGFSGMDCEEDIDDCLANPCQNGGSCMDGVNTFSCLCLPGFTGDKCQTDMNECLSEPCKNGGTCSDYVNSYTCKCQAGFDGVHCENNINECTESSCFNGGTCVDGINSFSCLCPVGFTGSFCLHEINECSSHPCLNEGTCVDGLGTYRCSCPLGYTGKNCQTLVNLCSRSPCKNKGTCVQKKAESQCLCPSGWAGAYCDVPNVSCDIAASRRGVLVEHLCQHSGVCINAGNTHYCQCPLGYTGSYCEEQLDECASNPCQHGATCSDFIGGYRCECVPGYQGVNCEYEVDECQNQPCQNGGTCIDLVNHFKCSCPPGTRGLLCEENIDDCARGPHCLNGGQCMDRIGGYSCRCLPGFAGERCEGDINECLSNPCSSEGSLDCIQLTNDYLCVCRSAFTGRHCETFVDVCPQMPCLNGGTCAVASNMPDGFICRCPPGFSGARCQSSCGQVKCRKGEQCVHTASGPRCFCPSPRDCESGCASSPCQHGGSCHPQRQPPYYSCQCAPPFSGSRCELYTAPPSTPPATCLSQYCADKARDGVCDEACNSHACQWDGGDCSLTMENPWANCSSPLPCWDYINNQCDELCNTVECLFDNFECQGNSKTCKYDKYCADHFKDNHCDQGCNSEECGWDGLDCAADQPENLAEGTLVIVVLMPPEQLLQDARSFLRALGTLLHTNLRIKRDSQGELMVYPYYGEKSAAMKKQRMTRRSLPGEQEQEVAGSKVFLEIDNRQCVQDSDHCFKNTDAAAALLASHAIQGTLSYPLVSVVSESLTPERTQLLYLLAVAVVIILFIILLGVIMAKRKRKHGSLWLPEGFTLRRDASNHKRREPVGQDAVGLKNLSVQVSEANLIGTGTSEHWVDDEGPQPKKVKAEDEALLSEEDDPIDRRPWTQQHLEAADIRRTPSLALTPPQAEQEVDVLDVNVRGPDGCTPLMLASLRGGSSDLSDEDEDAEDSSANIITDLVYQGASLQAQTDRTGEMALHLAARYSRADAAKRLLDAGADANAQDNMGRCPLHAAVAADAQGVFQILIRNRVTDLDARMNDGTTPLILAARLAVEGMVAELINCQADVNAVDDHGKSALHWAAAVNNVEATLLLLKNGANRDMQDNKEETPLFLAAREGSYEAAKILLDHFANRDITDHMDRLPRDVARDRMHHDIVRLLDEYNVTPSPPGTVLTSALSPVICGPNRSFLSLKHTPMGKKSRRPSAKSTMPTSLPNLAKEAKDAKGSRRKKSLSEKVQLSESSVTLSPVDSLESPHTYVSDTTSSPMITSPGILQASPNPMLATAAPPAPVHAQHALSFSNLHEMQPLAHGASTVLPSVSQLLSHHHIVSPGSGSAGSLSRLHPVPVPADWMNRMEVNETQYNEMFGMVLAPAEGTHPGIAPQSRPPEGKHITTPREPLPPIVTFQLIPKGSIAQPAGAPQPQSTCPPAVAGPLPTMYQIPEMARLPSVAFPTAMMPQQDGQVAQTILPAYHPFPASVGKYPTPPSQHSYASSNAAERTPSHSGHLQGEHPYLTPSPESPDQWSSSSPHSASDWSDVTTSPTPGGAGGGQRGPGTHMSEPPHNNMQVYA

[6] = target: Pro-neuregulin-1, membrane-bound isoform (Homo sapiens) (UniProt Q02297); assay: small molecules binding neuregulin-1 protein – biochemical, small-molecule microarray, fluorescence 635/667, psychiatric disease protein project, primary screen (AID 1075); details: NRG1 binding, 635 nm fluorescence, higher = more signal;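 note: score combines 667 nm spot fluorescence with signal to noise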
[7] = system: Neuregulin-1 EGF-like domain; assay: small molecules binding NRG1 EGF domain – biochemical, small-molecule microarray, 635 nm fluorescence, primary screen (AID 1081); details: higher = more signal;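 note: binding of the protein to compounds printed on small-molecule microarray slides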
[8] = FRG1 expression reporter modulators in myotubes – cell-based, C2C12 myotubes, firefly/Renilla luciferase, luminescence, FRG1 inhibition for FSHD, primary screen (AID 1084); details: FRG1 promoter luciferase, higher = more signal, called active from +8 up or from −8 down
[9] = small molecules captured by biotinylated probe aFST – biochemical, small-molecule microarray, fluorescence 635/667, stem cell growth factor project, primary screen (AID 1086); details: higher = more signal;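 note: score merges 667 nm fluorescence with signal-to-noise of each printed compound spot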
[10] = binders of probe aHhip on microarray, primary screen, stem cell growth factor project, biochemical, small-molecule microarray, fluorescence 635/667 (AID 1087); details: higher = more signal;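 note: score merges spot fluorescence at 667nm with spot signal to noise ratio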
[11] = system: PRMT1 (protein arginine N-methyltransferase 1); assay: small molecules binding arginine methyltransferase PRMT1 – biochemical, small-molecule microarray, 635 nm fluorescence, primary screen (AID 1088); details: higher = more signal;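 note: binding of Prmt1 protein to compounds spotted on small-molecule microarray slides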
[12] = growth effects on S. cerevisiae YJM789 – YJM789 clinical isolate, OD600, 24 h, basal, primary screen (AID 1089); details: higher = more signal, called active from +8 up or from −8 down;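 note: growth of clinical yeast isolate S. cerevisiae YJM 789 seeded 1000 cells per well; test concentration not given here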
[13] = S. pombe growth modifiers, basal conditions – strain 972, OD600, 24 h, no modulator, primary screen (AID 1090);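 note: basal condition with compound alone and no growth modifier present; test concentration not given here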; details: S. pombe 972 growth, higher = more signal, called active from +8 up or from −8 down
[14] = budding yeast growth modifiers under rapamycin – strain BY4716, OD600, 96 h, primary screen (AID 1091); note: test concentration not given here; details: S. cerevisiae BY4716 + rapamycin, higher = more signal, called active from +8 up or from −8 down
[15] = target: Torsin-1A-interacting protein 2 (Homo sapiens) (UniProt Q8NFQ8); assay: small molecules binding lysate-expressed LULL1 – cell lysate, human LULL1 lysate, 635/667 nm fluorescence, primary screen (AID 1092); details: small-molecule microarray, hLULL1 lysate binding, 635 nm fluorescence; higher = more signal;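 note: probe is lysate of COS7 cells overexpressing human LULL1; score merges per-feature 667 nm fluorescence with signal-to-noise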
[16] = optical density change of DRC41 E. coli – strain DRC41, OD650, 24 h, E. coli filamentation project, primary screen (AID 1093);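 note: MC1000 strain lacking acrAB efflux and sulA so SOS filamentation is blocked; test concentration not given here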; details: E. coli DRC41 growth, higher = more signal, called active from +8 up or from −8 down
[17] = probe aLefty2 binding to arrayed compounds – biochemical, biotinylated probe, 635/667 nm fluorescence, primary screen (AID 1094); details: small-molecule microarray, higher = more signal;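 note: score merges spot fluorescence near 667 nm with spot signal-to-noise ratio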
[18] = system: Noggin (protein binding on small-molecule microarray); assay: small molecules binding Noggin protein – biochemical, 635/667 nm fluorescence, primary screen (AID 1095); details: 635 nm fluorescence, higher = more signal;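 note: score merges 667 nm feature fluorescence with signal to noise over triplicate slides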
[19] = target: Neurogenic locus notch homolog protein 3 (Homo sapiens) (UniProt Q9UM47); assay: small molecules binding NOTCH3 protein – biochemical, 635/667 nm fluorescence, primary screen (AID 1096); details: small-molecule microarray, 635 nm fluorescence, higher = more signal
Sequence of Neurogenic locus notch homolog protein 3 (Homo sapiens) (Q9UM47 whole entry, looked up): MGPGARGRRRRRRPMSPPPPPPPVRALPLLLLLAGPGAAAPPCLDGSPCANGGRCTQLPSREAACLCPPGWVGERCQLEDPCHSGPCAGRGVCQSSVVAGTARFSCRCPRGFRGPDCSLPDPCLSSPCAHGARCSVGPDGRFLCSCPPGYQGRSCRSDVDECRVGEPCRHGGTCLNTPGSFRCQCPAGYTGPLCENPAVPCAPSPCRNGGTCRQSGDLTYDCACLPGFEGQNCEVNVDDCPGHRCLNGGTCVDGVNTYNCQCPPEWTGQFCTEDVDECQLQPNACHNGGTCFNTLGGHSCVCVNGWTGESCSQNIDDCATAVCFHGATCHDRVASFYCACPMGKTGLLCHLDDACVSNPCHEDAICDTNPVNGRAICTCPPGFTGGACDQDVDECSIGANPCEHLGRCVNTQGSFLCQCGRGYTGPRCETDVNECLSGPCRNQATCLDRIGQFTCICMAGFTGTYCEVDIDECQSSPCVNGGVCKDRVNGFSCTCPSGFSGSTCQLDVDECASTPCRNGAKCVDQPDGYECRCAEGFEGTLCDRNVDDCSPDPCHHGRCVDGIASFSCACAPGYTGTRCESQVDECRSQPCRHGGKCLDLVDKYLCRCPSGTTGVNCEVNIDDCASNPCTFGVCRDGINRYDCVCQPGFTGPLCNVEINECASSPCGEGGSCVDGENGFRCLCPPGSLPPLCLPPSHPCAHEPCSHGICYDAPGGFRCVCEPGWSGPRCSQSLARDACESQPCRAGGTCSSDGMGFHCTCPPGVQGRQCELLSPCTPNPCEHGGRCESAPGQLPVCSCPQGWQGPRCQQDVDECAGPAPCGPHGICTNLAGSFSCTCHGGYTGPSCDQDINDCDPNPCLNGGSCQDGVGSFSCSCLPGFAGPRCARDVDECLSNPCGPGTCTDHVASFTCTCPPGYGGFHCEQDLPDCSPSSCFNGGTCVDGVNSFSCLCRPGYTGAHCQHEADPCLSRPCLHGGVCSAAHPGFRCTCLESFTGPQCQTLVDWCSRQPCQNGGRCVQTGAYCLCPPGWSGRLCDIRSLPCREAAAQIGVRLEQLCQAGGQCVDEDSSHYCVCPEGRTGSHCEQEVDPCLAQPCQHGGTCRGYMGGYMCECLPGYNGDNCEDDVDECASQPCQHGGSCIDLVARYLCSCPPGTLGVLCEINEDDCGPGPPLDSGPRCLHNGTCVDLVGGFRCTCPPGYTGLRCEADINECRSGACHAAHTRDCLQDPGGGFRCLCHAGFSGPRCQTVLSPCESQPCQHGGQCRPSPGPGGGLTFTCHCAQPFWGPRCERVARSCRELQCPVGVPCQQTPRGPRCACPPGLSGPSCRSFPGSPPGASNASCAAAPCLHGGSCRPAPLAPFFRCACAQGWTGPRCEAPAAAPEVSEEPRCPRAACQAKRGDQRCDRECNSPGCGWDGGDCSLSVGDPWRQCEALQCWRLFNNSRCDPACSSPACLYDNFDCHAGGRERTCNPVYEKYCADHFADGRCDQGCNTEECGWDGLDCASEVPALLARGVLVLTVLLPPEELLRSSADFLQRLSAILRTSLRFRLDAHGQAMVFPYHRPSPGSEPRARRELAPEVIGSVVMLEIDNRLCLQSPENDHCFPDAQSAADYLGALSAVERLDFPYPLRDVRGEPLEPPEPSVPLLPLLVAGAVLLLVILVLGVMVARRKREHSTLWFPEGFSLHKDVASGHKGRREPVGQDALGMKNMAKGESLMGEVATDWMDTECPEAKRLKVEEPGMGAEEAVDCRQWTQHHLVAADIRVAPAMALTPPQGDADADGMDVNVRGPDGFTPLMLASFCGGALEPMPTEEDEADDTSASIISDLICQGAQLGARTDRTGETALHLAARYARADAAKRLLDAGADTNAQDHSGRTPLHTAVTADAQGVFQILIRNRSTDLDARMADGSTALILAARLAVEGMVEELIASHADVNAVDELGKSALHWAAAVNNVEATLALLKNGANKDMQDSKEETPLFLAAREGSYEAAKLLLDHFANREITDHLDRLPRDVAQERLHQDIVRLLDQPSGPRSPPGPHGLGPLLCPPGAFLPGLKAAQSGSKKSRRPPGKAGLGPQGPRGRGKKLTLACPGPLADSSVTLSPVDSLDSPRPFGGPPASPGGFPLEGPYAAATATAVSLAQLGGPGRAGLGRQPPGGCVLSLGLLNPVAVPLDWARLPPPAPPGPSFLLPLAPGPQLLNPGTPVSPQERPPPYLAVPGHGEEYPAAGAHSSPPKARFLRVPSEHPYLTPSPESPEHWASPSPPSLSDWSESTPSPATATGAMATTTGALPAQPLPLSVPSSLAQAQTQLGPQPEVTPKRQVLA

[20] = probe aEGFR binding to arrayed compounds – biochemical, biotinylated probe, 635/667 nm fluorescence, primary screen (AID 1097); details: small-molecule microarray, higher = more signal;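 note: probe is a biotinylated anti-EGFR antibody binding compounds printed on slides; score combines fluorescence near 667 nm and signal to noise of each spot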

SMILES | composite z-score [1] | composite z-score [2] | composite z-score [3] | composite z-score [4] | composite z-score [5] | composite z-score [6] | composite z-score [7] | z-score [8] | composite z-score [9] | composite z-score [10] | composite z-score [11] | z-score [12] | z-score [13] | z-score [14] | composite z-score [15] | z-score [16] | composite z-score [17] | composite z-score [18] | composite z-score [19] | composite z-score [20]
C=CCC1(CC=C)C[C@H]2CO[C@H](c3ccc(OC)cc3)N2C1=O | 0.79 | 0.533 | -0.107 | 0.201 | -0.412 | 0.0973 | 0.523 | -0.465 (inactive) | 0.132 | -0.0994 | -0.109 | -0.137 (inactive) | -2.77 (inactive) | -0.484 (inactive) | 0.288 | 2 (inactive) | 0.109 | 0.377 | -0.638 | -0.0204
Cc1ccc(S[C@]2(C(=O)NCCN3CCOCC3)CC(=O)N(Cc3cc(C(F)(F)F)cc(C(F)(F)F)c3)[C@@H]2c2ccc(CO)cc2)cc1 | 0.62 | -0.439 | -0.15 | -1.35 | -1.26 | 1.04 | -0.382 | -1.67 (inactive) | -0.341 | -0.0632 | 1.24 | -1.03 (inactive) | -3.43 (inactive) | -2.07 (inactive) | 1.47 | 0.611 (inactive) | -0.136 | -0.984 | -0.54 | -0.252
CN(C)CCCC[C@@H]1NC(=O)[C@@H]2C[C@H](C(=O)NCCCCCNC(=O)CS)[C@H](c3cccc(OCCO)c3)N2C1=O | 0.32 | 0.532 | -0.101 | 0.141 | 0.393 | 0.267 | 1.2 | 0.37 (inactive) | 0.19 | 0.259 | 1.07 | -2.64 (inactive) | -1.81 (inactive) | -2.15 (inactive) | 0.127 | 2.1 (inactive) | 0.0494 | 1.62 | 0.162 | 0.186
C=CCN1C(=O)[C@@]2(O[C@@H](CCO)[C@H]([Si](C)(C)c3ccc(OC)cc3)[C@H]2C)c2cc(N(C=O)c3ccccc3)ccc21 | 0.156 | 0.24 | -0.125 | 0.461 | 0.555 | 0.657 | 0.904 | -1.06 (inactive) | 0.143 | 0.154 | 1.11 | 0.551 (inactive) | -0.67 (inactive) | 21 (active) | 0.586 | 1.85 (inactive) | 0.0183 | 0.366 | 0.259 | -0.0304
COCCCNC(=O)[C@@]1(Cc2ccccc2)N=C(c2ccc(OCCCO)cc2)O[C@H]1c1ccccc1N=[N+]=[N-] | 1.38 | 0.768 | 0.269 | 0.727 | 1.14 | 0.276 | 1.13 | -1.37 (inactive) | 0.836 | -0.121 | 0.85 | 0.448 (inactive) | -0.051 (inactive) | 2.71 (inactive) | 2.47 | 1.59 (inactive) | 0.612 | 1.89 | 0.773 | 0.247
CO[C@H]1O[C@H](CO)[C@@H](OC(=O)Nc2ccccc2)[C@H](OC(=O)Nc2ccccc2-c2ccccc2)[C@H]1OC(=O)Nc1ccccc1-c1ccccc1 | 0.183 | 1.85 | -0.0449 | 0.567 | 0.555 | 1.31 | 1.3 | -0.114 (inactive) | 0.714 | -0.0296 | 1.54 | -2.03 (inactive) | -0.674 (inactive) | 1.22 (inactive) | 2.91 | 1.39 (inactive) | -0.0699 | 0.764 | 0.965 | -0.0978
COc1ccc(C#Cc2ccc3c(c2)[C@]2(C(=O)N3)[C@H](c3ccc(O)cc3)N3[C@H](c4ccccc4)[C@H](c4ccccc4)OC(=O)[C@H]3[C@@H]2C(N)=O)cc1 | 0.573 | 0.395 | 0.0519 | 0.889 | -0.695 | 1.68 | 0.785 | 0.532 (inactive) | -0.235 | -0.24 | 0.632 | 1.46 (inactive) | -1.02 (inactive) | 2.73 (inactive) | 2.14 | 1.68 (inactive) | -0.2 | -0.877 | -0.854 | -0.401
C=C(C(=O)CC[C@@H](OC(C)=O)c1ccccc1OCCO)C(C)C | -0.354 | -0.363 | -0.133 | 0.664 | -0.553 | -0.267 | -0.29 | -2.13 (inactive) | -0.575 | -0.0994 | 0.526 | -6.28 (inactive) | -20.5 (active) | -2.44 (inactive) | -0.0719 | 1.27 (inactive) | -0.2 | -0.0776 | 0.232 | -0.249
COC(=O)[C@@]1(CCC(=O)OC(C)(C)C)COC(c2ccc(OCCCO)cc2)=N1 | 1.47 | -1.53 | -0.212 | -1.92 | -1.89 | -0.312 | 0.256 | -0.44 (inactive) | -0.311 | -0.405 | -0.964 | -1.42 (inactive) | -0.502 (inactive) | -0.752 (inactive) | -0.771 | 0.989 (inactive) | 0.0399 | -1.99 | -1.84 | -0.36
O=C(NO)[C@]1(Cc2ccccc2)N=C(c2ccc(OCCCO)cc2)O[C@@H]1c1ccccc1 | 0.464 | 1.2 | -0.246 | -0.134 | -0.66 | 0.545 | -0.921 | -1.62 (inactive) | 0.14 | -0.0645 | -0.269 | -4.96 (inactive) | -3.08 (inactive) | -1.94 (inactive) | -0.231 | 3.42 (inactive) | 0.0204 | -0.0613 | -1.1 | -0.174

From PubChem BioAssay
